Screening data from PubChem BioAssay.
BCLXL inh = inhibitors of human Bcl-xL, primary screen, biochemical, fluorescence polarization, HTS; Bcl-2-like protein 1 (Homo sapiens), Q07817; GST-Bcl-xL / FITC-Bim BH3 peptide fluorescence polarization; inhibition, % at 10.9 µM; 0.7% of 320,000 active;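 active = inhibition above the mean of all tested compounds plus 3 SD, cutoff set per campaign, cut at about 30% in these data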;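 note: inhibitors lower millipolarization by displacing the labeled peptide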
Target sequence (Q07817 whole entry, looked up): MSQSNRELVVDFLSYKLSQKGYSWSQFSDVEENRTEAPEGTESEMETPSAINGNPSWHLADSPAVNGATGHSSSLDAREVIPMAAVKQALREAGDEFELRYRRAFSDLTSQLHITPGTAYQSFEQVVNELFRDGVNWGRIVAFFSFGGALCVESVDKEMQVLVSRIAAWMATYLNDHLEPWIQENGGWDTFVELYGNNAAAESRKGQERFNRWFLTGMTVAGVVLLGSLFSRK
E coli Lon inh = inhibitors of E. coli Lon protease, primary screen, biochemical, fluorescence polarization; 0.42% of 360,000 active; AID 602123, 2011; inhibition, % at 7.94 µM; P0A9M0; purified E. coli Lon protease; in the data active = inhibition above about 13%, passing the limit was not always enough
GLD-1 RNA inh = GLD-1/TGE RNA complex disruptors, primary screen, biochemical, fluorescence polarization; Female germline-specific tumor suppressor gld-1 (Caenorhabditis elegans), Q17339; purified GLD-1 + fluorescein TGE RNA; inhibition, % at 5.96 µM; 0.44% of 320,000 active; AID 2280, 2010;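 active = percent inhibition above a per-plate cutoff, the plate mean of test compounds plus 3 SD, cut at about 30% in these data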
MCL1 BIM primary = inhibitors of MCL1 binding to BIM-BH3, primary screen, biochemical, fluorescence polarization; 0.68% of 320,000 active; AID 2057, 2009; inhibition, % at 10.9 µM; GST-MCL1 / FITC-Bim-BH3 fluorescence polarization; Induced myeloid leukemia cell differentiation protein Mcl-1 (Homo sapiens), Q07820;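 active = inhibition above the mean inhibition of all tested compounds plus 3 SD, set per campaign, cut at about 40% in these data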;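 note: higher means more loss of mP so more displacement of Bim peptide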
Target sequence (Q07820 whole entry, looked up): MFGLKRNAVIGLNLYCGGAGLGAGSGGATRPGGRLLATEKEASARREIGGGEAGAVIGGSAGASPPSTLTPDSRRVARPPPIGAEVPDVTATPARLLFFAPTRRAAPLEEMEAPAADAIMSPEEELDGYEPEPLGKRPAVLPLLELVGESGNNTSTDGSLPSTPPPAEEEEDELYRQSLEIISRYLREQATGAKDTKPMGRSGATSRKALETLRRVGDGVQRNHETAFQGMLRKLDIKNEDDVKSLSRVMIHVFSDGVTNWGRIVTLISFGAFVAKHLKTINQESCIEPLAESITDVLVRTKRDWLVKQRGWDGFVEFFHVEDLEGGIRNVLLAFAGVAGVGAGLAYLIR
MEX-5 binding = MEX-5 zinc finger RNA-binding disruptors – biochemical, C. elegans, fluorescence polarization, MLPCN library, primary screen. activity score (negative = inhibition of binding), % at 10 µM. 0.38% of 300,000 active. Zinc finger protein mex-5 (Caenorhabditis elegans), Q9XUB2. MEX-5/FITC-TCR2 RNA binding; active compounds read low;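 active = inhibition past about -25% in most replicates, and total fluorescence under double the plate's negative control median, limit read from the data; inconclusive = replicates evenly split on the limit, or fluorescence at least double controls; inactive = too little inhibition in most replicates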
Large screens that a line does not name were inactive. Sampled rows, rich in hits. Any-hit rate of the full collection: about 1.4%.

O=C(Nc1ccc2nc([C@H]3C[C@H](O)[C@@H](CO)O3)[nH]c2c1)NC(c1ccccc1)c1ccccc1	none (no result: BCLXL inh, GLD-1 RNA inh, MCL1 BIM primary, MEX-5 binding)
CCOC(=O)C1=CCN(S(=O)(=O)c2ccc(Br)cc2)C1c1cccc(C)c1 (stereo unspecified)	none (no result: BCLXL inh, GLD-1 RNA inh, MCL1 BIM primary, MEX-5 binding)
COc1cc(CN2C[C@@H](CO)O[C@@H](n3cnc4c(NCc5ccncc5)ncnc43)C2)cc(OC)c1OC	none (no result: BCLXL inh, GLD-1 RNA inh, MCL1 BIM primary, MEX-5 binding)
CC(C)NC(=O)Cn1nnc(-c2ccccc2)c1COc1ccc2ccccc2c1	none (no result: BCLXL inh, GLD-1 RNA inh, MCL1 BIM primary, MEX-5 binding)
CCNC(=O)c1cc2c(=O)n3cccc(C)c3nc2n(Cc2ccc(C)cc2)c1=N	MEX-5 binding -78
O=C(c1cccn2c(=O)c3cc4ccccc4cc3nc12)N1CCN(c2ccccc2)CC1	BCLXL inh 33 (no result: E coli Lon inh)
CC(=O)c1cc2c(O)c(O)ccc2o1	BCLXL inh 34
N=c1c(C(=O)NC2CCCCC2)cc2c(=O)n3ccccc3nc2n1Cc1cccnc1	MEX-5 binding -35
CCOC(=O)C1=C(C)OC(N)=C(C#N)C1c1ccc(C)s1 (stereo unspecified)	BCLXL inh 31
CC1CN(Cc2c(O)ccc3c2oc(=O)c2ccccc23)CC(C)O1 (stereo unspecified)	MEX-5 binding -29
COc1ccccc1C(=O)N1CCN(C(=O)[C@H]2O[C@@H](n3ccc(N)nc3=O)[C@H](O)[C@@H]2O)CC1	none (no result: BCLXL inh, GLD-1 RNA inh, MCL1 BIM primary, MEX-5 binding)
CC1CCCN(c2nc3ccccc3nc2C(C#N)S(=O)(=O)c2cccs2)C1 (stereo unspecified)	MEX-5 binding -50
c1cn2c(-c3ccoc3)cncc2n1	none (no result: BCLXL inh, GLD-1 RNA inh, MCL1 BIM primary, MEX-5 binding)
CCN(CC)CCCNc1cc(C(F)(F)F)c(C#N)c2nc3ccccc3n12	BCLXL inh 38, MCL1 BIM primary 42
Oc1cc2c(cc1O)C(c1ccccc1)CNCC2 (stereo unspecified)	MEX-5 binding -30
O=C(NCc1cccc(F)c1)c1cccc2c1C(=O)c1ccc(N3CCC(Cc4ccccc4)CC3)cc1S2(=O)=O	E coli Lon inh 38.8, GLD-1 RNA inh 136.6 (no result: BCLXL inh, MCL1 BIM primary, MEX-5 binding)
CCOc1ccc(OCCCC(=O)N2CCN(S(=O)(=O)c3ccc(Cl)cc3)CC2)cc1	none
CCOC(=O)CSc1nnc(-c2cc(OC)c(OC)c(OC)c2)o1	none
CN1CCCc2cc(C=O)ccc21	BCLXL inh 31
Cc1cccn2c(=O)c3cc(C(=O)NCc4ccco4)c(=N)n(C4CCCC4)c3nc12	BCLXL inh 34
CCSC1=N/C(=C\c2ccccc2)C(=O)N1	MEX-5 binding -40
COC(=O)C1(C)NC(c2ccco2)C2C(=O)N(c3ccc(F)cc3)C(=O)C21 (stereo unspecified)	none
O=C(O)c1ccc2c(c1)NC(=O)C(N1CCCC1)S2 (stereo unspecified)	BCLXL inh 32, MCL1 BIM primary 41
O=C1C2C3C=CC(C3)C2C(=O)N1CNc1ccc(O)cc1 (stereo unspecified)	BCLXL inh 30 (no result: E coli Lon inh)
Cc1cccc(-n2ccnc2SCC(=O)Nc2nccs2)c1	none
COc1c(CC=C(C)C)cc(C2CC(=O)c3c(O)cc(O)cc3O2)c(CC=C(C)C)c1O (stereo unspecified)	none (no result: E coli Lon inh)
O=C(O)c1cc(-c2ccco2)nc2cc3ccccc3cc12	BCLXL inh 35.1
CCCn1nc(C(=O)Nc2ccc(S(=O)(=O)Nc3nccs3)cc2)c2ccccc2c1=O	MEX-5 binding -41
CCc1ccc(OCc2nnc(SCC(=O)NCc3ccco3)o2)cc1	BCLXL inh 54
COc1ccc(/C=C2/N=C(c3cccs3)OC2=O)cc1OC(C)C	MEX-5 binding -53
COc1ccc2c(Cl)c(C(=O)N/N=C3\CCCC(=O)C3)sc2c1	BCLXL inh 39.9, GLD-1 RNA inh 128.7
CN1C(=CC=C2C=C(I)C(=O)C(I)=C2)C(C)(C)c2ccccc21	none (no result: BCLXL inh, GLD-1 RNA inh, MCL1 BIM primary, MEX-5 binding)
COC/C=C/C1=CC2=CC(=O)C(C)(OC(=O)C3CCCC3)C(=O)C2=CO1 (stereo unspecified)	none
CS(=O)(=O)Oc1ccc2c(c1)O/C(=C\C=C\c1ccccc1)C2=O	MEX-5 binding -41.8
O=C(O)c1cccc(S(=O)(=O)Nc2ccc([N+](=O)[O-])cc2O)c1	none
NC(=O)C1=C[C@H](c2coc3ccccc3c2=O)C[C@H](OCCCCO)O1	none
Clc1cc(Cl)c2nc(N3CCCCC3)sc2c1	none
C=CCn1c(O)c(CN2CCOCC2)c(C)c(C#N)c1=O	BCLXL inh 39
CCCN1C(=O)/C(=C\C=C2\N(CC)c3ccccc3C2(C)C)SC1=S	none (no result: BCLXL inh, GLD-1 RNA inh, MCL1 BIM primary)
COCCCNC(=O)c1ccc(OC)c(OC2CCN(C(C)C)CC2)c1	none
CCCCCC(=O)N1C[C@H](n2cc(C3CC3)nn2)[C@@H](O)C[C@@H]1c1ccc(Cl)cc1	none (no result: BCLXL inh, GLD-1 RNA inh, MCL1 BIM primary, MEX-5 binding)
COc1ccc(-c2ccc(C(=O)NCc3ccc(C(F)(F)F)cc3)c3occc23)c(C)c1	none (no result: BCLXL inh, GLD-1 RNA inh, MCL1 BIM primary, MEX-5 binding)
COc1ccc2cc(C#N)c(N3CCOCC3)nc2c1	none
O=C(Nc1nnc([C@H]2C[C@H](O)[C@@H](CO)O2)s1)Nc1cccc(Cl)c1Cl	none (no result: BCLXL inh, GLD-1 RNA inh, MCL1 BIM primary, MEX-5 binding)
N#Cc1c(-c2ccco2)cc(-c2ccccc2)[nH]c1=O	BCLXL inh 34
O=C(O)C1=CC(=C(c2ccc(O)c(C(=O)O)c2)c2ccc(O)c(C(=O)O)c2)C=CC1=O	BCLXL inh 76, GLD-1 RNA inh 92, MCL1 BIM primary 108 (no result: E coli Lon inh, MEX-5 binding)
COc1ccc(S(=O)(=O)N(C)C[C@@H]2OCc3cn(nn3)CCCC(=O)N([C@@H](C)CO)C[C@H]2C)cc1	none (no result: BCLXL inh, GLD-1 RNA inh, MCL1 BIM primary, MEX-5 binding)
CCC(=O)NC(c1ccc(OC)cc1)c1cc(Cl)c2cccnc2c1O (stereo unspecified)	none
COc1ccc(C(=O)OCC(=O)NC23CC4CC(CC(C4)C2)C3)c(O)c1	none (no result: BCLXL inh, GLD-1 RNA inh, MCL1 BIM primary, MEX-5 binding)
Cn1cccc1/C=N/NC(=O)Cc1cccc2ccccc12	none
CC1(C)CC(=O)C2=C(C1)N1C(=C(C#N)C2c2ccc(Cl)cc2)N=C(N)c2ccccc21 (stereo unspecified)	GLD-1 RNA inh 61
CN1OC[C@@H]2CN(Cc3ccc(Cl)cc3)[C@H](c3ccc(-n4ccnc4)cc3)C[C@@H]21	none (no result: BCLXL inh, GLD-1 RNA inh, MCL1 BIM primary, MEX-5 binding)
CCS(=O)(=O)Nc1ccc2c(c1)OCO2	BCLXL inh 41
COc1ccc(S(=O)(=O)N2CCCCCC2)cc1NC(=O)CCNC(=O)c1ccccc1Cl	none (no result: BCLXL inh, GLD-1 RNA inh, MCL1 BIM primary, MEX-5 binding)
Cc1ccc(C2=NN(CC(=O)NCCN(CC(C)C)CC(C)C)C(=O)CC2)cc1	none
Cc1ccc(NC(=O)c2oc3ccccc3c2NC(=O)C2CCCO2)cc1C (stereo unspecified)	none
Cc1nc2sc(-c3ccccc3)cc2c(=O)n1N	MEX-5 binding -32
